Assay outcomes (PubChem BioAssay)
G9a inh: qHTS Assay for Inhibitors of Histone Lysine Methyltransferase G9a | Histone-lysine N-methyltransferase EHMT2 (Homo sapiens), Q96KQ7 | AID 504332, 2011 | hit rate 8.8% among 350,000 | Potency, µM (titrated, usually from 102 µM), for inactives: top-dose activity, negative = inhibition, hits mostly inhibitors | G9a H3K9 monomethylation, AlphaScreen, 2 h; note: % is set by controls: 0 for no effect and ±100 for the full control effect; nearly all actives have a fitted effect of over 75% in size
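G9a (20 nM) preincubated 15 min RT with compounds, then 500 nM biotinylated H3K9 peptide and 20 uM SAM added; 2 h RT reaction. Monomethyl-H3K9 product detected by AlphaScreen with anti-H3K9me1 antibody, streptavidin donor and anti-rabbit IgG acceptor beads.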
JMJD2A Tudor: qHTS Assay for Inhibitors of JMJD2A-Tudor Domain; hit rate 4.4% among 390,000; AlphaScreen JMJD2A-Tudor / H3K4me3 peptide binding; Potency, µM (titrated, usually from 114 µM), inactives show at the highest dose activity change, negative = inhibition, most hits filed as inhibitors; AID 504339, 2011; note: % is set by controls: 0 for no effect and ±100 for the full control effect; nearly all actives have a fitted effect of over 50% in size
BAZ2B block: qHTS Assay for Inhibitors of BAZ2B. Bromodomain adjacent to zinc finger domain protein 2B (Homo sapiens), Q9UIF8. Potency, µM (top dose mostly 114 µM), for the others: at the top dose activity change, negative = inhibition, actives largely listed as inhibitors. AlphaScreen BAZ2B-H3K14Ac peptide displacement. hit rate 4.4% among 360,000; note: % is set by controls: 0 for no effect and ±100 for the full control effect; nearly all actives have a fitted effect of over 60% in size
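Complex of BAZ2B and biotin-H3K14Ac (50 nM apiece) forms over 30 min at RT, then faces library compounds up to 110 uM for another 30 min; AlphaScreen beads added, 20 min dark incubation, luminescence read.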
Sfp inh: qHTS Assay for Inhibitors of Bacillus subtilis Sfp phosphopantetheinyl transferase (PPTase) | Biochemical Sfp PPTase activity, qHTS | Potency, µM, without a hit: largest response in the series, negative = inhibition, most hits filed as inhibitors | hit rate 3.5% among 310,000 | AID 1490, 2009 | 4'-phosphopantetheinyl transferase ffp (Bacillus subtilis), Q9F4F7;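 note: the enzyme is Sfp with the accession as filed and its product quenches rhodamine fluorescence; 0% = enzyme reaction without inhibitor and -100% = no enzyme wells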
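Reaction rates are the 30-min fluorescence difference (ex 525, em 598 nm) in wells containing 15 nM Sfp, 5 uM rhodamine-CoA and 12.5 uM BHQ-2-YbbR at pH 7.6 with 10 mM MgCl2.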
HP1b binding inh: HTS for Inhibitors of HP1-beta Chromodomain Interactions with Methylated Histone Tails; Chromobox protein homolog 1 (Homo sapiens), P83916; AlphaScreen HP1-beta / biotin-H3K9me3 peptide binding; Potency, µM (series often up to 114 µM), without a hit: at the highest dose activity change, negative = inhibition, hits mostly inhibitors; hit rate 0.56% among 390,000; note: nearly all actives have a fitted effect of over 70% in size
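HP1-beta protein (50 nM final) preincubated 30 min at room temperature with biotinylated H3(1-18)K9me3 peptide (50 nM) in PBS pH 7.4, 0.01% Tween-20, then compound added for 30 min. AlphaScreen streptavidin donor/nickel chelate acceptor beads (10 ug/mL final), 30 min dark, luminescence read.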
Active calls of the source: *; ? = inconclusive; · = no result shown; [ ] = dose if it differs, or a comment. Only some compounds are listed: those with a hit (about 12% of all), similar ones and a draw of the others. Calls come from the whole dose curve; as a rule, active = well fitted curve in the direction sought with a large enough effect; inconclusive = small, poorly fitted or top-dose-only effect, or another doubt; inactive = no such curve, though single readings can be large; an effect the other way counts as inactive or inconclusive. Potency is the fitted concentration of half-maximal effect.

SMILES | G9a inh | JMJD2A Tudor | BAZ2B block | Sfp inh | HP1b binding inh
O=C(O)c1c2c(nc3ccccc13)/C(=C/c1cccc([N+](=O)[O-])c1)CCC2 | 0.5% | -2.5% | -7.4% | 10.1% | 13.2%
COc1ccc(Cn2ccc3nc(C)c(C(=O)Nc4ccc(OC)cc4)cc3c2=O)cc1 | -4.1%[59 µM] | -4.7% | 4.2% | · | 72.3%
Cn1c(SCC(=O)N2CCN(Cc3ccccc3)CC2)nnc1-c1ccncc1 | 11.2µM* | -9.7% | -0.8% | 15.7% | 30.2%
COc1ccc(C(C)=O)cc1CSc1nc2cc(C(=O)O)ccc2c(=O)n1Cc1ccccc1 | ? | -31.2% | 50.1µM* | -7.6% | 14.9%
O=C(O)c1cccc2cc(-c3ccccc3)oc(=O)c12 | 1.6% | -13.9% | -8.1% | 10.6% | 32.3%
Oc1ccccc1C1C=C(c2ccc3c(c2)OCO3)NC(c2cccc(F)c2)N1 (stereo not drawn) | · | ? | · | · | 19.7%
CCCNC(=O)COc1coc(CN2CCN(c3cccc(Cl)c3)CC2)cc1=O | 22.1%[0.501 µM] | -13.1% | -5.2% | -0.9% | 37.1%
Brc1ccc(CNc2nc3ccccc3n2CCN2CCCCC2)cc1 | 44.7µM* | -23.8% | ? | 6.4% | 27.2%
CCSc1nnc(-c2cccnc2)n1Cc1ccco1 | -21.3%[59 µM] | -18.3% | -2.3% | 39.8µM* | 4.8%
CCN(c1ccccc1)S(=O)(=O)c1ccc(C(=O)N(CCCN(C)C)c2nc3c(C)cccc3s2)cc1 | · | 44.7µM* | 28.2µM* | -14.5% | -19.4%
N#CC1=C2N=C(N)c3ccccc3N2C2=C(C(=O)CCC2)C1c1ccc(F)cc1 (stereo not drawn) | -35.0% | ? | -34.7% | 8.5% | 2.9%
O=C1CC(c2ccc(O)c(O)c2)Oc2c1ccc(O)c2O (stereo not drawn) | -189.7%[59 µM] | 8.91µM* | 10µM* | 56.2µM* | ?
CCN(CC)S(=O)(=O)c1ccc(N2CCCC2)c(NS(=O)(=O)c2ccc(OC)cc2)c1 | 35.5µM* | -21.4% | -7.4% | -4.1% | 33.7%
c1ccc2c(COn3nnc4ccccc43)cccc2c1 | 70.2% | 73.4% | ? | ? | 80.2%
C=C(C(=O)OCC)C(=O)c1ccccc1 | · | · | · | -5.7% | ·
CCOc1ccc(Nc2nc(Cc3nnc(SCC(=O)NC4CCCCC4)n3C)cs2)cc1 | -7.9%[12.7 µM] | 56.2µM* | 50.1µM* | -7.7% | -0.7%
O=C(Nc1cccc2cccnc12)c1c(Cl)cc(Cl)cc1Cl | · | -6.8% | · | · | 44.7%
C=CCn1c(COc2cccc(C)c2C)nnc1SCC(=O)N1CCN(c2ccccc2)CC1 | 3.98µM* | ? | ? | -2.1% | -11.0%
Cc1cnc(NC(=O)CSc2nnc(COc3ccccc3)o2)s1 | 8.8% | -10.7% | -1.0% | 12.7% | 42.7%
CC(=O)N(C)c1ccc(NS(=O)(=O)Cc2ccccc2)cc1 | 56.2µM* | -0.8% | 5.8% | -12.3% | 11.0%
C=CCn1c(SCC(=O)NCCCC(=O)OCC)nc2scc(-c3ccco3)c2c1=O | ? | -8.4% | -14.2% | 17.8µM* | 26.2%
Cc1ccc(NC(=O)c2cc3ccccc3cc2O)cc1 | 7.9% | -12.7% | -16.9% | 13.5% | 22.7%
O=C1[C@H](Cc2ccccc2)NCC=CC[C@H](c2ccc(Cl)cc2)N1Cc1ccccc1 | · | -12.5% | · | · | 40.3%
Brc1ccc(CSc2nnc(-c3ccccn3)n2Cc2ccco2)cc1 | 50.1µM* | -32.9% | ? | -25.0% | 26.4%
COc1cc(/C=N/NC(=O)NC2CCCCC2)ccc1O | -26.5% | -14.1% | -11.8% | 16.8% | 26.8%
SMILES | G9a inh | JMJD2A Tudor | BAZ2B block | Sfp inh | HP1b binding inh
CCNS(=O)(=O)c1ccc(CCC(=O)NCc2ccncc2)cc1 | 7.2% | -10.3% | -13.6% | 2.1% | 23.9%
CCOP(=O)(OCC)c1ccc2ccc3ccccc3c(=O)c2c1 | · | -13.1% | · | · | 33.6%
CN(C)c1ccc(/C=C2\CCCc3c2nc2ccccc2c3C(=O)O)cc1 | 39.8µM* | -17.0% | -23.0% | -26.9% | 11.0%
CCS(=O)(=O)c1nc(S(=O)(=O)c2ccc(C)cc2)c(NCCCOC)s1 | 2.7%[59 µM] | -24.5% | -1.2% | · | 35.2%
COCCCN1C(=O)c2[nH]nc(-c3cc(C)cc(C)c3O)c2C1c1ccc(O)c(OC)c1 (stereo not drawn) | 44.7µM* | -35.1% | -10.0% | -1.9% | -3.5%
CCc1ccc2[nH]c(O)c(N=NC3=NC(=O)CS3)c2c1 | ? | -4.4%[11.4 µM] | 39.8µM* | -1.1% | -10.6%
Cc1ccccc1Cn1c(=O)n(Cc2ccc(Cl)cc2)c(=O)c2cccnc21 | 21.5%[59 µM] | 33.8% | 14.5% | · | 57.2%
C=Cc1c(C)/c2[n-]/c1=C\c1[n-]c(c(CC)c1C)/C=c1\[n-]c3c(c1C)C(=O)C(C(=O)[O-])C=3c1[n-]c(c(C)c1CCC(=O)[O-])\C=2.[Cu].[Na+].[Na+] (stereo not drawn) | ? | · | · | 44.7µM* | ·
O=C1C2=C(Nc3ccccc3SC2c2ccc(Cl)c(Cl)c2)c2ccccc21 (stereo not drawn) | 12.6µM* | 8.91µM* | · | · | ?
CCN(CC)CCNC(=O)c1ccc(NC(=O)COc2ccc3c(c2)CCC3)cc1 | -16.8%[59 µM] | -28.9% | -6.9% | · | 9.4%
Oc1ccccc1C(Nc1nccs1)c1ccc2cccnc2c1O (stereo not drawn) | · | 35.5µM* | 28.2µM* | 23.1% | -0.4%
O=c1cc(CN2CCN(c3ccccc3O)CC2)nc2sccn12 | -9.9% | ? | -2.5% | -8.8% | 9.4%
CCOC(=O)c1c(-c2ccc(C)o2)csc1NC(=S)NC(=O)c1ccc(F)cc1 | -8.0%[59 µM] | -23.9% | -30.5% | 8.1% | 15.4%
C=CCn1c(CCNC(=O)c2cccs2)nnc1SCC(=O)c1ccc(Br)cc1 | 44.7µM* | -20.0% | -0.3% | 1.3% | 27.8%
COc1cc(C2c3[nH]c4ccccc4c3CC3C(=O)N4C(Cc5c([nH]c6ccccc56)C4c4cc(OC)c(OC)c(OC)c4)C(=O)N32)cc(OC)c1OC (stereo not drawn) | · | · | · | -0.6% | ·
O=[N+]([O-])c1cc(/C=N/N2CCN(C3c4ccccc4-c4ccccc43)CC2)ccc1Cl | ? | ? | ? | 18.8% | -5.7%
Nc1c(C(=O)N/N=C/c2cccnc2)oc2nc(-c3ccccc3)cc(-c3ccco3)c12 | ? | -21.0% | -25.5% | -23.8% | 29.6%
Cc1ccnc(NC(c2ccsc2)c2ccc3ccc(C)nc3c2O)c1 (stereo not drawn) | -151.7%[59 µM] | ? | ? | ? | ?
COc1ccc(Nc2c(-c3ccc(C)o3)nc3ccc(Cl)cn23)cc1 | -11.8%[59 µM] | -3.8% | -0.7% | · | 34.0%
COc1cccc(/C=N/NC(=O)C[n+]2ccccc2)c1O | -2.9%[59 µM] | 44.7µM* | 17.8µM* | 37.3% | 38.6%
